Our source for the binding signal values is paper PMC7862700, “An all-to-all approach to the identification of sequence-specific readers for epigenetic DNA modifications on cytosine”.

Assay in all cases: DAPPL (digital affinity profiling via proximity ligation, sequencing); 10 mM Tris-HCl pH 7.5, 50 mM NaCl, 1 mM DTT, 4% glycerol, room temperature, 30 min; GST-TFs on glutathione beads, 16-mer random dsDNA library, 0.1% formaldehyde crosslink after washing; high values mean tight binding
For one assay, the target named is T1, FLI1 (Homo sapiens, UniProt Q01543 1-452).
T1 sequence: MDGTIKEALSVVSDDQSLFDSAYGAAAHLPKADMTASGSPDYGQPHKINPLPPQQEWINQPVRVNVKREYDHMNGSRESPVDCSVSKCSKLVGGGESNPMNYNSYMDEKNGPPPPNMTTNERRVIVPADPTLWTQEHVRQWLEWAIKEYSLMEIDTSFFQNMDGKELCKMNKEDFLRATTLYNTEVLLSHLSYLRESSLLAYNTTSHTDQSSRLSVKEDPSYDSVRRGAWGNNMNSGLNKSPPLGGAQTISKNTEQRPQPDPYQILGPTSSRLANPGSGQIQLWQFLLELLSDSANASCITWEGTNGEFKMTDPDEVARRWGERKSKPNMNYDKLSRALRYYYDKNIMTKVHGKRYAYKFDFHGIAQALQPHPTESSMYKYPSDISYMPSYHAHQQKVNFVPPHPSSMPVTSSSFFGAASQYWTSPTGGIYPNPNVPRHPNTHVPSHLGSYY
The conditions noted are these: protein: recombinant; tags: N-terminal GST; dsDNA, one strand shown. A digest of the protocol:
(§1)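 After expression in yeast as GST fusions, human transcription factors were bound to glutathione beads, DNA-barcoded and mixed with a tag-only sample. The pools were incubated with 200 nmole of a 16-mer random double-stranded DNA library in Tris/NaCl/DTT/glycerol buffer (30 min, room temperature), washed and crosslinked with 0.1% formaldehyde. Proximity ligation with BsaI/T4 ligase ran for 1 h at 37 °C, before PCR amplification and sequencing on an Illumina NextSeq500. Binding signal is a hexamer's read frequency for a factor divided by its frequency for the tag-only sample.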

The target in the next assay is T2, ELK1 (Homo sapiens, UniProt P19419 1-428).
T2 sequence: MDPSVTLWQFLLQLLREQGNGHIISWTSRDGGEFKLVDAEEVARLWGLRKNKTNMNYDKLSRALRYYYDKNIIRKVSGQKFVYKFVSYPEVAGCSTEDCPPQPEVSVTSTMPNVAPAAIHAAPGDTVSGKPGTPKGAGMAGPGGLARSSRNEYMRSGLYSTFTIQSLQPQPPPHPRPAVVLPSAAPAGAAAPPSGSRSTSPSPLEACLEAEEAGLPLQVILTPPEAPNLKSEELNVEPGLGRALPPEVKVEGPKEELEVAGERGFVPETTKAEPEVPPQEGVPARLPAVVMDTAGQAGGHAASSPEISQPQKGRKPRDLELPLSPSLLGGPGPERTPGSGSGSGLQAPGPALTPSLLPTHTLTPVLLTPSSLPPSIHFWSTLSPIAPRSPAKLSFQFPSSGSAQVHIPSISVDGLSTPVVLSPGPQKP
As to conditions: protein: recombinant; tags: N-terminal GST; dsDNA, one strand shown. In short, it runs like this: as §1

The target in a further assay is T3, GABPA (Homo sapiens, UniProt Q06546 1-454).
T3 sequence: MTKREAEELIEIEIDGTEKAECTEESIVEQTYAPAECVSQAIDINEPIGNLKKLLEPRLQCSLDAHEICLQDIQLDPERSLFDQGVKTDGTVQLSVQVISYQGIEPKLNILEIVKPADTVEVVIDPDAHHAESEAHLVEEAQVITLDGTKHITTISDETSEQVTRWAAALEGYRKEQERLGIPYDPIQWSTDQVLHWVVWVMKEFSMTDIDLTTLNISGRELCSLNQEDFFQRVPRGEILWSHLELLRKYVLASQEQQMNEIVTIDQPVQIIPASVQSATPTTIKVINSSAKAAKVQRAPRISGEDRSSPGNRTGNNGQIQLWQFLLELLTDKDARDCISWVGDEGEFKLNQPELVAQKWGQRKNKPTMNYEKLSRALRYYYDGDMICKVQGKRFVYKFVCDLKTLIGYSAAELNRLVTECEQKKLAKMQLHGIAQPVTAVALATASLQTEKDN
As to conditions: protein: recombinant; tags: N-terminal GST; dsDNA, one strand shown. A digest of the protocol: as §1

For another assay, the target named is T4, ERG (Homo sapiens, UniProt P11308 1-479).
T4 sequence: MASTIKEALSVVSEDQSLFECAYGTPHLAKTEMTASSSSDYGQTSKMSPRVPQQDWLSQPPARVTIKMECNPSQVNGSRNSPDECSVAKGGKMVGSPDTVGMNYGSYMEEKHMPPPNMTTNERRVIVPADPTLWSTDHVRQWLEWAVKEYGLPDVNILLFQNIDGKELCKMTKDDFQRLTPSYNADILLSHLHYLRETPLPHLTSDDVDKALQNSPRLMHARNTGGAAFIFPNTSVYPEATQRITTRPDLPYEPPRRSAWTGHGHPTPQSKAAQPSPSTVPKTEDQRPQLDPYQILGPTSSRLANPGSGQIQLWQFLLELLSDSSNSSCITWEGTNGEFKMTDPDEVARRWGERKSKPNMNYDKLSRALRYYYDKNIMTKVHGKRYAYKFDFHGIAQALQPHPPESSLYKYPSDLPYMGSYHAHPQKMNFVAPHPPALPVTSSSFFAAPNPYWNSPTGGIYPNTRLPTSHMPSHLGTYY
As to conditions: protein: recombinant; tags: N-terminal GST; dsDNA, one strand shown. In short, it runs like this: as §1

The next assay concerns the target ELF1 (Homo sapiens, UniProt P32519 1-619). The conditions noted are these: protein: recombinant; tags: N-terminal GST; dsDNA, one strand shown. In short, it runs like this:
as §1

The target in a further assay is T5, EHF (Homo sapiens, UniProt Q9NZC4 1-300).
T5 sequence: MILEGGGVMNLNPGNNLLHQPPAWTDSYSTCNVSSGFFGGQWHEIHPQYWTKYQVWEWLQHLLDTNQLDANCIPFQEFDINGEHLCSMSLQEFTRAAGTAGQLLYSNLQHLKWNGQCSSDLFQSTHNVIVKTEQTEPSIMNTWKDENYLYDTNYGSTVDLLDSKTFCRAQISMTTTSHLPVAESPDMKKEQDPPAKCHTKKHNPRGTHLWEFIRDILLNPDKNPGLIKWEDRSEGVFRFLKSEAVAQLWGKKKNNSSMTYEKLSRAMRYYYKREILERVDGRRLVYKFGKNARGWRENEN
As to conditions: protein: recombinant; tags: N-terminal GST; dsDNA, one strand shown. A digest of the protocol: as §1

Another assay has as its target SPI1 (Homo sapiens, UniProt P17947 1-270). The conditions noted are these: protein: recombinant; tags: N-terminal GST; dsDNA, one strand shown. In short, it runs like this:
as §1

Another assay deals with SPIB (Homo sapiens, UniProt Q01892 1-262). As to conditions: protein: recombinant; tags: N-terminal GST; dsDNA, one strand shown. A digest of the protocol:
as §1

For a further assay, the target named is T6, ELK3 (Homo sapiens, UniProt P41970 1-407).
T6 sequence: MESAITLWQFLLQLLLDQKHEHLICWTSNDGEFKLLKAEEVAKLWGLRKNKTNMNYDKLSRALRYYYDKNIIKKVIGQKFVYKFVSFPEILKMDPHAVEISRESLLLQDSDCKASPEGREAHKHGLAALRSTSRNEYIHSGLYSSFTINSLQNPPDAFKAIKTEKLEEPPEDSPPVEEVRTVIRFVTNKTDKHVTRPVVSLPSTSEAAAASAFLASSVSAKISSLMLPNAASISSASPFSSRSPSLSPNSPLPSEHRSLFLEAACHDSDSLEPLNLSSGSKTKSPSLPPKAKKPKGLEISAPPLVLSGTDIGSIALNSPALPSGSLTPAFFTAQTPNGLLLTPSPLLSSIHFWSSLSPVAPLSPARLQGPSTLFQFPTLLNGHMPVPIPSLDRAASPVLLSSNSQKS
The conditions noted are these: protein: recombinant; tags: N-terminal GST; dsDNA, one strand shown. A digest of the protocol: as §1

For another assay, the target named is T7, FEV (Homo sapiens, UniProt Q99581 1-238).
T7 sequence: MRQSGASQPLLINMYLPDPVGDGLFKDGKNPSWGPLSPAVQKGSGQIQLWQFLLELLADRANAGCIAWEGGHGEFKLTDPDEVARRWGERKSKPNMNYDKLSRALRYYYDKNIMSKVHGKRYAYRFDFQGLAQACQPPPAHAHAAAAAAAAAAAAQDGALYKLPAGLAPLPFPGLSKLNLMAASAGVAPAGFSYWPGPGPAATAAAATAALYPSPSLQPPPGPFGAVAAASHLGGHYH
As to conditions: protein: recombinant; tags: N-terminal GST; dsDNA, one strand shown. A digest of the protocol:
as §1

In a further assay the target is ETV5 (Homo sapiens, UniProt P41161 1-510). As to conditions: protein: recombinant; tags: N-terminal GST; dsDNA, one strand shown. A digest of the protocol:
as §1

A further assay addresses HSF1 (Homo sapiens, UniProt Q00613 1-529). The conditions noted are these: protein: recombinant; tags: N-terminal GST; chain copies: 3; dsDNA, one strand shown. In short, it runs like this: as §1
The target in the next assay is T8, SPIC (Homo sapiens, UniProt Q8N5J4 1-248).
T8 sequence: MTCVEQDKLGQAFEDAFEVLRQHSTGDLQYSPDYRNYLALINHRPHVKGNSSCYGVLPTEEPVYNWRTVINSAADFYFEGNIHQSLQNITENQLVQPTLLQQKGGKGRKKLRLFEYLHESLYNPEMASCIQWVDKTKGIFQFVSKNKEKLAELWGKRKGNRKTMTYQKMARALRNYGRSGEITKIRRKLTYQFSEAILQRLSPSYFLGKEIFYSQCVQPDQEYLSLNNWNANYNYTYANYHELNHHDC
The conditions noted are these: protein: recombinant; tags: N-terminal GST; dsDNA, one strand shown. A digest of the protocol: as §1

The next assay concerns the target ELF4 (Homo sapiens, UniProt Q99607 1-663). The conditions noted are these: protein: recombinant; tags: N-terminal GST; dsDNA, one strand shown. In short, it runs like this: as §1
The target in a further assay is T9, ELK4 (Homo sapiens, UniProt P28324-2 1-405).
T9 sequence: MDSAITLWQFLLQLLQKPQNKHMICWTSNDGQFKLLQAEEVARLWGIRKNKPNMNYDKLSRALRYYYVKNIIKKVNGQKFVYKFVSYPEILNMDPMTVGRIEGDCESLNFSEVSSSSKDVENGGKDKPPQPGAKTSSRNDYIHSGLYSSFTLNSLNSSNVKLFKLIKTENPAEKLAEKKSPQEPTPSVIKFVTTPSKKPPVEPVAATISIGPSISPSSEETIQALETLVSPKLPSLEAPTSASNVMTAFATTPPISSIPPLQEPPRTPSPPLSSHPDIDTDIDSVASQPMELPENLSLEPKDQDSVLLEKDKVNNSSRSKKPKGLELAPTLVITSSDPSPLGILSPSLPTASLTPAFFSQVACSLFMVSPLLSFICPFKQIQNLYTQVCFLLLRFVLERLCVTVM
The conditions noted are these: protein: recombinant; tags: N-terminal GST; dsDNA, one strand shown. In short, it runs like this: as §1

A further assay concerns the target T10, ETV2 (Homo sapiens, UniProt O00321 1-342).
T10 sequence: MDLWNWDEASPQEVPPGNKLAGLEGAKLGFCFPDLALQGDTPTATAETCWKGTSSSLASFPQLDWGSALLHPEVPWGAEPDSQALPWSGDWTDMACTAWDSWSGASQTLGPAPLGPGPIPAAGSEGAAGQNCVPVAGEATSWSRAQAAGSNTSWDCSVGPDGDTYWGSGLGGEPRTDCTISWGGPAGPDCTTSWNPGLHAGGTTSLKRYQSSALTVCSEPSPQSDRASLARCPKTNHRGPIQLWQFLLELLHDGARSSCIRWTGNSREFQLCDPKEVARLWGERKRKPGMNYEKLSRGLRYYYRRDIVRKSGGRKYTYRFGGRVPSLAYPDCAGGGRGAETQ
The conditions noted are these: protein: recombinant; tags: N-terminal GST; dsDNA, one strand shown. A digest of the protocol: as §1

The next assay has as its target T11, ELF3 (Homo sapiens, UniProt P78545 1-371).
T11 sequence: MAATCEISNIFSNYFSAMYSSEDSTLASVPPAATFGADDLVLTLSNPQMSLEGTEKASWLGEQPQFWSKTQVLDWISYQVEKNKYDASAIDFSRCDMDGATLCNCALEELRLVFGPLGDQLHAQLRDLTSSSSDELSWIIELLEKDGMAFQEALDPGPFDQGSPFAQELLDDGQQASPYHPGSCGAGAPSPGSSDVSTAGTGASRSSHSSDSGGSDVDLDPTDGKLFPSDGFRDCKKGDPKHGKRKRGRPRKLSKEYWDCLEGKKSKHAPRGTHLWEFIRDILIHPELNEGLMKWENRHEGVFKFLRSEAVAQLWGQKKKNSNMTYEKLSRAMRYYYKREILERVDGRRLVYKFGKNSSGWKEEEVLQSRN
The conditions noted are these: protein: recombinant; tags: N-terminal GST; dsDNA, one strand shown. A digest of the protocol: as §1

Another assay has as its target CRX (Homo sapiens, UniProt O43186 1-299). The conditions noted are these: protein: recombinant; tags: N-terminal GST; dsDNA, one strand shown. A digest of the protocol:
as §1

In another assay the target is ETV1 (Homo sapiens, UniProt P50549 1-477). As to conditions: protein: recombinant; tags: N-terminal GST; dsDNA, one strand shown. A digest of the protocol:
as §1

Sequence of HSF1 (Q00613 whole entry): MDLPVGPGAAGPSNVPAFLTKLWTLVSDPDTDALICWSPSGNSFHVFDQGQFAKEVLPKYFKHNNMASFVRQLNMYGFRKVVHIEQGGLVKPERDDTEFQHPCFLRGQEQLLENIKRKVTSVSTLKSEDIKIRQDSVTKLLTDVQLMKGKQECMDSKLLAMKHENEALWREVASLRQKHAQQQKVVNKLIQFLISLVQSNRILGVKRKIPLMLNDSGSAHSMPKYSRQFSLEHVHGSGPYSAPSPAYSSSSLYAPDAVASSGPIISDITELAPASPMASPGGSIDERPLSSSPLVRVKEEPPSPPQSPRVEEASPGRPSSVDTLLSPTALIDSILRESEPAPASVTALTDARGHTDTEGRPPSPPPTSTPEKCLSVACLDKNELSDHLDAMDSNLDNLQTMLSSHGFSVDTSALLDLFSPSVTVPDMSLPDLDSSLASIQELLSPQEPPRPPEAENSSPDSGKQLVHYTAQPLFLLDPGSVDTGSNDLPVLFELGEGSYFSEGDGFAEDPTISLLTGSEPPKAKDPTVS
Sequence of ELF4 (Q99607 whole entry): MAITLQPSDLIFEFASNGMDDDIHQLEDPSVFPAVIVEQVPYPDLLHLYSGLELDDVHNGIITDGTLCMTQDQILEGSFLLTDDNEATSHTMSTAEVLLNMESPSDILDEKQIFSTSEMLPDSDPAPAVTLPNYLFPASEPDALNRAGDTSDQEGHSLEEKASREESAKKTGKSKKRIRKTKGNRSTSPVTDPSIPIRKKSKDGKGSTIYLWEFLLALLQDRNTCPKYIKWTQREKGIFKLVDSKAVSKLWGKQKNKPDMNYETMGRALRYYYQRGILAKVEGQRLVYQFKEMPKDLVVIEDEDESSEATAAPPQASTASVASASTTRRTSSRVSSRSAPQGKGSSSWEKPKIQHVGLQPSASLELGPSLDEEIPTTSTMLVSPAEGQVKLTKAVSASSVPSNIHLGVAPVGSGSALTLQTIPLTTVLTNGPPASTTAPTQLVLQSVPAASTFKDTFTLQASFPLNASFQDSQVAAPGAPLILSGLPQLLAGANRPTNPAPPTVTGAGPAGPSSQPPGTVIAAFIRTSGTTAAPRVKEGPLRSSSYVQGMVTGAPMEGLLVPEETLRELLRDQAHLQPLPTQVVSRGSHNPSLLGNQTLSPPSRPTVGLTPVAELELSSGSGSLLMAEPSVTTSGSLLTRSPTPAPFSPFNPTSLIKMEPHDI
Sequence of ELF1 (P32519 whole entry): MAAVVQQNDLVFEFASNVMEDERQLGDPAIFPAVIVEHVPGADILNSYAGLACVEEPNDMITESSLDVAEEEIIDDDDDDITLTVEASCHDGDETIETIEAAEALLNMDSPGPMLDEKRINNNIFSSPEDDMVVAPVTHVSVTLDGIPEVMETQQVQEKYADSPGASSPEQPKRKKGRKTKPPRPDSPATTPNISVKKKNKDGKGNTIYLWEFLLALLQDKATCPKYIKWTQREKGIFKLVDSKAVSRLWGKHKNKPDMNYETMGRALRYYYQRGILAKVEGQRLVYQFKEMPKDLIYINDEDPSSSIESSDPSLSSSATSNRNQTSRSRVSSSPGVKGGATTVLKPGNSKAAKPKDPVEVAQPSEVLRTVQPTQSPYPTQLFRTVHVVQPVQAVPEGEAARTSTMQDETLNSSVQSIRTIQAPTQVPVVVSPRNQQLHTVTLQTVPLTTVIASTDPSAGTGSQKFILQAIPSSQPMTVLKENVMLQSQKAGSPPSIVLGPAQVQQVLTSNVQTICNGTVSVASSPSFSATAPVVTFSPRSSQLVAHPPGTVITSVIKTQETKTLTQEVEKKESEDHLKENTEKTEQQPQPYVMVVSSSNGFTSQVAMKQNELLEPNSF
Sequence of ETV5 (P41161 whole entry): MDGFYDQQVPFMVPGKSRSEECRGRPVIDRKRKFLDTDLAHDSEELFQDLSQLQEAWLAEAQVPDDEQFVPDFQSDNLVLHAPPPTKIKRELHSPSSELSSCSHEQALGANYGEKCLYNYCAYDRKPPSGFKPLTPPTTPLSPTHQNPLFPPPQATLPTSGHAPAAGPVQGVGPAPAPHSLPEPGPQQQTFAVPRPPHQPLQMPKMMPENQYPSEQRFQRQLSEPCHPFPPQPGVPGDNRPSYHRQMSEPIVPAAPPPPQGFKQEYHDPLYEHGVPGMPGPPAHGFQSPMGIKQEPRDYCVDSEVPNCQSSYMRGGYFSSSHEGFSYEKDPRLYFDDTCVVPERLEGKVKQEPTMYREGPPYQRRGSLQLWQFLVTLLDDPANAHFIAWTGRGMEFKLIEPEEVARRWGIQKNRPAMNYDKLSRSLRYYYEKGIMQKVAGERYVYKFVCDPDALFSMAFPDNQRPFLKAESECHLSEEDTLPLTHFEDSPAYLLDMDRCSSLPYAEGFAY
Sequence of ETV1 (P50549 whole entry): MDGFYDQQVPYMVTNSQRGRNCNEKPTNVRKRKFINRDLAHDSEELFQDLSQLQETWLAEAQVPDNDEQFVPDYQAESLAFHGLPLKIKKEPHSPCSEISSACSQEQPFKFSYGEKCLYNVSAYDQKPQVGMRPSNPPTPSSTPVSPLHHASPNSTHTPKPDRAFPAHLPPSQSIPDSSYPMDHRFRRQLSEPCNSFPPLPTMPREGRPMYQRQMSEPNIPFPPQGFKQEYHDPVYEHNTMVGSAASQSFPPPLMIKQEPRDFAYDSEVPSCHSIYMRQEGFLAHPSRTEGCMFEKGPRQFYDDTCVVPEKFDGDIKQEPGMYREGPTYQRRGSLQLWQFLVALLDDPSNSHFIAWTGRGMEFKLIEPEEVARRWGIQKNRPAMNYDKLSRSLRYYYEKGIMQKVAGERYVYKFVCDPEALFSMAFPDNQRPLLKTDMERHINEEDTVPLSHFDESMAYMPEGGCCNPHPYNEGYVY
Sequence of CRX (O43186 whole entry): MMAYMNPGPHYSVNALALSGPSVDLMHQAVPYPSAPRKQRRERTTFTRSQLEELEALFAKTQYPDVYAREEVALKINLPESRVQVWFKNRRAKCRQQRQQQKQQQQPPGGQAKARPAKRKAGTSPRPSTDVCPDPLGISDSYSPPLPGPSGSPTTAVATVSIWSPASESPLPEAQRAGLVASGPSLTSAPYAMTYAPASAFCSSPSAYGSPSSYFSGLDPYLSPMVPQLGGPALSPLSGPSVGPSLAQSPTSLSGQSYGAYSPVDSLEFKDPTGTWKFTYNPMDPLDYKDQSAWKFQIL
Sequence of SPIB (Q01892 whole entry): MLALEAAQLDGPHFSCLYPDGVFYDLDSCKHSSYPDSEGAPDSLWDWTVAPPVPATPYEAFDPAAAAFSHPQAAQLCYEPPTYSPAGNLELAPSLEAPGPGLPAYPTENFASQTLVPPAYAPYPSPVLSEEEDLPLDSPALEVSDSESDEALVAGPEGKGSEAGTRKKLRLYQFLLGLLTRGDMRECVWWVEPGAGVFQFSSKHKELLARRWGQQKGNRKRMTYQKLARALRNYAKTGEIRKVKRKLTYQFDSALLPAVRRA

CTATAA: the binding signal with FLI1 was 1.26 fold enrichment (6-mer frequency, TF over GST control); with ELK1, 1.22 fold enrichment (6-mer frequency, TF over GST control); with GABPA, 1.18 fold enrichment (6-mer frequency, TF over GST control); in the assay with ERG it was 1.2 fold enrichment (6-mer frequency, TF over GST control); in the assay with ELF1, 1.27 fold enrichment (6-mer frequency, TF over GST control); in the assay with EHF, 1.12 fold enrichment (6-mer frequency, TF over GST control). In addition, the binding signal with SPI1 is 1.25 fold enrichment (6-mer frequency, TF over GST control); with SPIB, 1.35 fold enrichment (6-mer frequency, TF over GST control); in the assay with ELK3, 1.25 fold enrichment (6-mer frequency, TF over GST control); with FEV, 1.16 fold enrichment (6-mer frequency, TF over GST control); with ETV5, 1.23 fold enrichment (6-mer frequency, TF over GST control); with HSF1 it was 1.51 fold enrichment (6-mer frequency, TF over GST control). The binding signal is 1.35 fold enrichment (6-mer frequency, TF over GST control) with SPIC; 1.26 fold enrichment (6-mer frequency, TF over GST control) with ELF4; 1.36 fold enrichment (6-mer frequency, TF over GST control) with ELK4; 1.15 fold enrichment (6-mer frequency, TF over GST control) in the assay with ETV2; 1.25 fold enrichment (6-mer frequency, TF over GST control) with ELF3; 1.83 fold enrichment (6-mer frequency, TF over GST control) with CRX. Moreover, the binding signal with ETV1 was 1.2 fold enrichment (6-mer frequency, TF over GST control).
